# Results: PubChem BioAssay (EPA / NIEHS)
# The source made the active and inactive calls. The calls were made as follows: active = hit-call score of the fitted dose curve at least 0.9, where 1 is the maximum; inactive = score below 0.9.
# Columns and labels:
# Settings in all cases: mRNA level, 48 h; actives raise or lower the signal
# CYP2C9 (gene 1559) = experiment: LTEA_HepaRG_CYP2C9: Life Technologies and Expression Analysis (LTEA) Assay for CYP2C9 using HepaRG (AID 2283484)
# In short: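 Differentiated human HepaRG cells in serum-free induction medium were exposed 48 h to chemicals in 8-point half-log series from 100 uM (0.5% DMSO), in duplicate. CYP2C9 mRNA was measured by qRT-PCR, normalized to ACTB/GAPDH/POLR2A, with bidirectional fitting versus DMSO.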
# CYP2E1 (gene 1571) = experiment: LTEA_HepaRG_CYP2E1: Life Technologies and Expression Analysis (LTEA) Assay for CYP2E1 using HepaRG (AID 2283485)
# In short: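 HepaRG cells, plated 48 h, then exposed 48 h in serum-free induction medium to eight half-log concentrations from 100 uM in 0.5% DMSO, duplicate. CYP2E1 mRNA by qRT-PCR, normalized to ACTB/GAPDH/POLR2A; bidirectional fit versus DMSO.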
# CYP4A11 (gene 1579) = experiment: LTEA_HepaRG_CYP4A11: Life Technologies and Expression Analysis (LTEA) Assay for CYP4A11 using HepaRG (AID 2283486)
# In short: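 Readout is CYP4A11 transcript level by qRT-PCR, normalized to three housekeeping genes and fitted bidirectionally against 0.5% DMSO. Human HepaRG cells were treated 48 h, in duplicate, with an 8-point half-log series topping at 100 uM.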
# [1] = read-out: Cytochrome P450 3A4 (Homo sapiens) (UniProt P08684); experiment: LTEA_HepaRG_CYP3A4: Life Technologies and Expression Analysis (LTEA) Assay for CYP3A4 using HepaRG (AID 2283487)
# In short: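 HepaRG, 48 h exposure, 8-pt CRC from 100 uM (half-log), 0.5% DMSO, duplicates; serum-free induction medium. Readout: CYP3A4 mRNA, qRT-PCR, ACTB/GAPDH/POLR2A normalization. Bidirectional fit vs DMSO.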
# [2] = read-out: DNA damage-inducible transcript 3 (DDIT3), DDIT3 (gene 1649); experiment: LTEA_HepaRG_DDIT3: Life Technologies and Expression Analysis (LTEA) Assay for DNA damage-inducible transcript 3 (DDIT3) using HepaRG (AID 2283488)
# In short: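 HepaRG cells, 48 h after plating, exposed 48 h in serum-free induction medium to 8 half-log concentrations up to 100 uM in 0.5% DMSO, in duplicate. DDIT3 mRNA measured by TaqMan qRT-PCR, normalized to ACTB, GAPDH and POLR2A. Fitted bidirectionally against DMSO.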
# [3] = read-out: Pro-epidermal growth factor (Homo sapiens) (UniProt P01133); experiment: LTEA_HepaRG_EGF: Life Technologies and Expression Analysis (LTEA) Assay for Epidermal growth factor (EGF) using HepaRG (AID 2283489)
# In short: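 EGF transcript measured by Fluidigm TaqMan qRT-PCR with three housekeeping genes for normalization, 48 h after dosing HepaRG cultures in duplicate (top 100 uM, half-log steps, 0.5% DMSO vehicle). Gain or loss relative to DMSO fitted.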
# [4] = read-out: Early growth response protein 1 (EGR1) transcription factor, EGR1 (gene 1958); experiment: LTEA_HepaRG_EGR1: Life Technologies and Expression Analysis (LTEA) Assay for Early growth response protein 1 (EGR1) transcription factor using HepaRG (AID 2283490)
# In short: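 Differentiated HepaRG cells in serum-free induction medium exposed 48 hours, duplicate, to 8 half-log concentrations up to 100 uM in 0.5% DMSO. EGR1 mRNA measured by TaqMan qRT-PCR, normalized to ACTB, GAPDH, POLR2A; bidirectional fit versus DMSO.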
# [5] = read-out: Ezrin (EZR), EZR (gene 7430); experiment: LTEA_HepaRG_EZR: Life Technologies and Expression Analysis (LTEA) Assay for Ezrin (EZR) using HepaRG (AID 2283491)
# In short: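 Read-out is EZR transcript level by qRT-PCR, normalized to three housekeeping genes and fitted bidirectionally against the DMSO control. Human HepaRG cells received test chemicals for 48 h at eight half-log concentrations up to 100 uM in 0.5% DMSO.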
# [6] = read-out: Cytochrome P450 3A7 (Homo sapiens) (UniProt P24462); experiment: LTEA_HepaRG_CYP3A7: Life Technologies and Expression Analysis (LTEA) Assay for CYP3A7 using HepaRG (AID 2283492)
# In short: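 CYP3A7 transcript measured by qRT-PCR (ACTB, GAPDH, POLR2A normalization) after 48 h chemical exposure of HepaRG cells in duplicate. Eight half-log concentrations, maximum 100 uM, 0.5% DMSO vehicle; bidirectional curve fitting against DMSO baseline.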
# CYP3A5 (gene 1577) = experiment: LTEA_HepaRG_CYP3A5: Life Technologies and Expression Analysis (LTEA) Assay for CYP3A5 using HepaRG (AID 2283493)
# In short: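 HepaRG cells, plated 48 h then in serum-free induction medium, dosed in duplicate for 48 h with eight half-log concentrations up to 100 uM in 0.5% DMSO. Gene mRNA by Fluidigm TaqMan qRT-PCR, normalized to ACTB, GAPDH, POLR2A.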
# [7] = read-out: Fatty Acid-Binding Protein 1 (FABP1), FABP1 (gene 2168); experiment: LTEA_HepaRG_FABP1: Life Technologies and Expression Analysis (LTEA) Assay for Fatty Acid-Binding Protein 1 (FABP1) using HepaRG (AID 2283494)
# In short: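 Differentiated human HepaRG cells exposed 48 h in serum-free induction medium to eight half-log concentrations up to 100 uM (0.5% DMSO), duplicate. FABP1 mRNA by qRT-PCR, normalised to ACTB, GAPDH, POLR2A; bidirectional fitting against DMSO.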
# [8] = read-out: Cytochrome P450 4A22 (Homo sapiens) (UniProt Q5TCH4); experiment: LTEA_HepaRG_CYP4A22: Life Technologies and Expression Analysis (LTEA) Assay for Cytochrome P450 4A22 (CYP4A22) using HepaRG (AID 2283495)
# In short: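 Gene expression measured by qRT-PCR against three housekeeping genes (ACTB, GAPDH, POLR2A), with gain or loss fitted relative to 0.5% DMSO vehicle. HepaRG cultures received 48 h chemical treatment, top concentration 100 uM, half-log steps, duplicate wells.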
# [9] = read-out: Cytochrome P450 7A1 (Homo sapiens) (UniProt P22680); experiment: LTEA_HepaRG_CYP7A1: Life Technologies and Expression Analysis (LTEA) Assay for Cytochrome P450 7A1 (CYP7A1) using HepaRG (AID 2283496)
# In short: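 HepaRG cells plated 48 h, then switched to serum-free induction medium and exposed in duplicate for 48 h to 8-point half-log series from 100 uM in 0.5% DMSO. CYP7A1 mRNA by qRT-PCR (TaqMan), normalized to ACTB/GAPDH/POLR2A; bidirectional fit versus DMSO.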
# [10] = read-out: Glutathione S-Transferase (GSTA2), GSTA2 (gene 2939); experiment: LTEA_HepaRG_GSTA2: Life Technologies and Expression Analysis (LTEA) Assay for Glutathione S-Transferase (GSTA2) using HepaRG (AID 2283497)
# In short: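 Differentiated human HepaRG cells were exposed in duplicate for 48 h in serum-free induction medium, 8 points from 100 uM top in half-log steps, 0.5% DMSO. GSTA2 mRNA was measured by TaqMan qRT-PCR, normalized to ACTB, GAPDH and POLR2A; bidirectional fit versus DMSO.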
# [11] = read-out: Glutamate-cysteine ligase catalytic (GCLC), GCLC (gene 2729); experiment: LTEA_HepaRG_GCLC: Life Technologies and Expression Analysis (LTEA) Assay for Glutamate-cysteine ligase catalytic (GCLC) using HepaRG (AID 2283498)
# In short: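 Differentiated HepaRG cells exposed 48 h in serum-free induction medium, eight-point half-log series topping at 100 uM in 0.5% DMSO, duplicates. GCLC mRNA by qRT-PCR normalized to ACTB, GAPDH and POLR2A, fitted bidirectionally versus DMSO.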
# [12] = read-out: growth arrest and DNA damage 45 (GADD45G), GADD45G (gene 10912); experiment: LTEA_HepaRG_GADD45G: Life Technologies and Expression Analysis (LTEA) Assay for growth arrest and DNA damage 45 (GADD45G) using HepaRG (AID 2283499)
# In short: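 GADD45G transcript level by qRT-PCR (housekeeping-normalized: ACTB, GAPDH, POLR2A) after 48 h chemical treatment of a single HepaRG lot in serum-free induction medium; eight-point half-log series up to 100 uM in 0.5% DMSO, duplicates, up- or down-regulation scored.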
# [13] = read-out: Glutamate-cysteine ligase regulatory (GCLM), GCLM (gene 2730); experiment: LTEA_HepaRG_GCLM: Life Technologies and Expression Analysis (LTEA) Assay for Glutamate-cysteine ligase regulatory (GCLM) using HepaRG (AID 2283500)
# In short: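 Differentiated HepaRG cells exposed 48 h in serum-free induction medium to eight half-log concentrations up to 100 uM (0.5% DMSO). GCLM mRNA by TaqMan qRT-PCR, normalized to ACTB, GAPDH and POLR2A; bidirectional fit versus DMSO.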
# [14] = read-out: Glutathione S-transferase M3 (GSTM3), GSTM3 (gene 2947); experiment: LTEA_HepaRG_GSTM3: Life Technologies and Expression Analysis (LTEA) Assay for Glutathione S-transferase M3 (GSTM3) using HepaRG (AID 2283501)
# In short: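 GSTM3 transcript levels came from Fluidigm TaqMan qRT-PCR normalized to three housekeeping genes, fitted in both directions against DMSO. HepaRG cultures received chemicals for 48 h in serum-free induction medium (0.5% DMSO), 8 half-log concentrations up to 100 uM, duplicate.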
# [15] = read-out: Heat shock 70 kDa protein 1 (HSPA1A), gene 3303; experiment: LTEA_HepaRG_HSPA1A: Life Technologies and Expression Analysis (LTEA) Assay for Heat shock 70 kDa protein 1 (HSPA1A) using HepaRG (AID 2283502)
# In short: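 Human HepaRG cells in serum-free induction medium were exposed in duplicate for 48 h to 8 half-log concentrations, highest 100 uM, in 0.5% DMSO. HSPA1A mRNA read by TaqMan qRT-PCR, normalized to ACTB, GAPDH, POLR2A, fitted bidirectionally against DMSO.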
# [16] = read-out: Hypoxia-inducible factor 1-alpha (Homo sapiens) (UniProt Q16665); experiment: LTEA_HepaRG_HIF1A: Life Technologies and Expression Analysis (LTEA) Assay for Hypoxia-inducible factor 1 (HIF1A) Trancription factor using HepaRG (AID 2283503)
# In short: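 Differentiated HepaRG cells in serum-free induction medium exposed 48 h, in duplicate, to 8-point half-log series from 100 uM in 0.5% DMSO. HIF1A mRNA measured by TaqMan qRT-PCR, normalized to ACTB/GAPDH/POLR2A, fitted bidirectionally versus DMSO.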
# Sequence of Hypoxia-inducible factor 1-alpha (Homo sapiens) (Q16665 whole entry, looked up): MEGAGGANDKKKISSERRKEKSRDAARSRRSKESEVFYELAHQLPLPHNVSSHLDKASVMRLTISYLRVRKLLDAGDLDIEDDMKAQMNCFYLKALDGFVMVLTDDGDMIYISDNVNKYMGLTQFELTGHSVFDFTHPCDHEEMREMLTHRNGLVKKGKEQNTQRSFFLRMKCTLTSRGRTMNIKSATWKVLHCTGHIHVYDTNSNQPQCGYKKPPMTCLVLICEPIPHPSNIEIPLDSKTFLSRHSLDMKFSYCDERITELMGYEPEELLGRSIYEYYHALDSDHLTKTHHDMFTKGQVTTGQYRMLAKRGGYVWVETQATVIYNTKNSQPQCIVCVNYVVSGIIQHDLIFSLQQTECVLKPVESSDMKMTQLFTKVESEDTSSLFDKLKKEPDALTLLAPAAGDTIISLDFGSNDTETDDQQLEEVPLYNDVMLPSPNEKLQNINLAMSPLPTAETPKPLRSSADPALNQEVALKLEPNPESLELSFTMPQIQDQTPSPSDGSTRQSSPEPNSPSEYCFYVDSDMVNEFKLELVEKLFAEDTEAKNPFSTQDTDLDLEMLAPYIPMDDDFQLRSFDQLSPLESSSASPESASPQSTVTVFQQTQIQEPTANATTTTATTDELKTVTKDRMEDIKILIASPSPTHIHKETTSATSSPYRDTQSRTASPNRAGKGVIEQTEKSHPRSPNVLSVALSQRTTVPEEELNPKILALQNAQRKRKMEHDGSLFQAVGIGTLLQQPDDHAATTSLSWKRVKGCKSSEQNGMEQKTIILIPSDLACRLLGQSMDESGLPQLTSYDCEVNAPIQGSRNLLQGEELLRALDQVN
# Sequence of Cytochrome P450 3A4 (Homo sapiens) (P08684 whole entry, looked up): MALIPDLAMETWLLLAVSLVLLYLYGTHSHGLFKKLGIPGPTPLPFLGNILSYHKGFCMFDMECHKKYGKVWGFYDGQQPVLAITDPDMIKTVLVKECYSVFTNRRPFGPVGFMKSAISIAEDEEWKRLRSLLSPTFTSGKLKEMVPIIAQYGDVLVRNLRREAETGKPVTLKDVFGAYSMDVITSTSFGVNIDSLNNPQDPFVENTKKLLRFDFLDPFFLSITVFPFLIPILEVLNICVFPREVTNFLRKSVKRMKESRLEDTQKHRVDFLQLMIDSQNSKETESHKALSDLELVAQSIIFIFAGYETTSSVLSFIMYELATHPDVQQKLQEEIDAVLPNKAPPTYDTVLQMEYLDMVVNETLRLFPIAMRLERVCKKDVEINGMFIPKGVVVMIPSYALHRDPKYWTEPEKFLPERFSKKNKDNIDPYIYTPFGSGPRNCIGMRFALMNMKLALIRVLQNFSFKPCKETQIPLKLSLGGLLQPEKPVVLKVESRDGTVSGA
# Sequence of Cytochrome P450 3A7 (Homo sapiens) (P24462 whole entry, looked up): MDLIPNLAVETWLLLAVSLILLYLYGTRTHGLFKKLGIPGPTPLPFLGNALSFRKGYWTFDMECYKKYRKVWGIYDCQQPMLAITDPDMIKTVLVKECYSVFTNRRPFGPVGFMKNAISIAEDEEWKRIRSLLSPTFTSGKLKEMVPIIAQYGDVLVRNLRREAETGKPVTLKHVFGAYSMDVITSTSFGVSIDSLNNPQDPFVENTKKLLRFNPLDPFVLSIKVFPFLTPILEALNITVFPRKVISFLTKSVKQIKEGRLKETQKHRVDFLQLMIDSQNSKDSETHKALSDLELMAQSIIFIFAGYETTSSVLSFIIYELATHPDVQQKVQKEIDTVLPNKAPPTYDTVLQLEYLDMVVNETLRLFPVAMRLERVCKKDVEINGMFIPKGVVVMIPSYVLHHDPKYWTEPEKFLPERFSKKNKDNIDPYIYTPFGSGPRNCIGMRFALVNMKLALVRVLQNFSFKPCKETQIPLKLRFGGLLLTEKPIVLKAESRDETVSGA
compound,measurement,setting,value
Cc1ccc(C)c(O)c1,outcome,CYP2C9 (gene 1559),inactive
same,outcome,CYP2E1 (gene 1571),inactive
same,outcome,CYP4A11 (gene 1579),inactive
same,outcome,[1],inactive
same,outcome,[2],inactive
same,outcome,[3],inactive
same,outcome,[4],inactive
same,outcome,[5],inactive
same,outcome,[6],inactive
same,outcome,CYP3A5 (gene 1577),inactive
same,outcome,[7],inactive
same,outcome,[8],inactive
same,outcome,[9],inactive
same,outcome,[10],inactive
same,outcome,[11],inactive
same,outcome,[12],inactive
same,outcome,[13],inactive
same,outcome,[14],inactive
same,outcome,[15],inactive
same,outcome,[16],inactive
CCOC(=O)CC(CC(=O)OCC)(OC(C)=O)C(=O)OCC,outcome,CYP2C9 (gene 1559),inactive
same,outcome,CYP2E1 (gene 1571),inactive
same,outcome,CYP4A11 (gene 1579),inactive
same,outcome,[1],inactive
same,outcome,[2],inactive
same,outcome,[3],inactive
same,outcome,[4],inactive
same,outcome,[5],inactive
same,outcome,[6],inactive
same,outcome,CYP3A5 (gene 1577),inactive
same,outcome,[7],inactive
same,outcome,[8],inactive
same,outcome,[9],inactive
same,outcome,[10],inactive
same,outcome,[11],inactive
same,outcome,[12],inactive
same,outcome,[13],inactive
same,outcome,[14],inactive
same,outcome,[15],inactive
same,outcome,[16],inactive
Fc1ccccc1[C@@H](F)COC1CCC(Nc2ncnc3[nH]ncc23)CC1 (stereo not given in full),AC50,CYP2C9 (gene 1559),37.7 µM (active)
same,AC50,CYP2E1 (gene 1571),12.7 µM (active)
same,AC50,CYP4A11 (gene 1579),40.1 µM (active)
same,AC50,[1],35.6 µM (active)
same,AC50,[2],28.9 µM (active)
same,AC50,[3],50 µM (active)
same,AC50,[4],14.3 µM (active)
same,outcome,[5],inactive
same,AC50,[6],83.1 µM (active)
same,outcome,CYP3A5 (gene 1577),inactive
same,AC50,[7],64 µM (active)
same,AC50,[8],23 µM (active)
same,AC50,[9],77.1 µM (active)
same,AC50,[10],37.5 µM (active)
same,AC50,[11],50 µM (active)
same,AC50,[12],30 µM (active)
same,outcome,[13],inactive
same,AC50,[14],65.2 µM (active)
same,AC50,[15],50 µM (active)
same,AC50,[16],33.1 µM (active)
